Source: PubChem
Most compounds without a hit are left out; they make up all but 7.6% or so of the library.
SW480 rereplic = induces DNA re-replication in SW480 colon adenocarcinoma cells; SW480 DNA re-replication, Hoechst DNA content imaging, 48 h; Potency, µM (doses to about 46.1 µM), without a hit: at the top dose re-replication activation, hits mostly activators; hit rate 1.8% among 340,000; also: potency is read from the fitted curve at half-maximal effect; % of control where 0% means no effect; nearly all actives have a fitted effect of over 55% in size
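Image-based read-out: total Hoechst fluorescence of nuclei (405 nm excitation, 500-530 nm emission), with hits raising the fraction of high-intensity nuclei. SW480 colon cells incubated 48 hr with compounds at 37 C.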
hERG WT inh = blocks the wildtype human KCNH2 potassium channel; Q12809; hit rate 0.37% among 340,000; activity change, % at 1.84 µM; U2OS, BacMam KCNH2, thallium flux FluxOr; active compounds read low;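 active = maximum activity change below -70%; inconclusive = maximum activity change between -70% and -50%; inactive = maximum activity change above -50%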; also: % is scaled to controls: 0 for no effect and ±100 for the full control effect
Target sequence (Q12809 whole entry, looked up): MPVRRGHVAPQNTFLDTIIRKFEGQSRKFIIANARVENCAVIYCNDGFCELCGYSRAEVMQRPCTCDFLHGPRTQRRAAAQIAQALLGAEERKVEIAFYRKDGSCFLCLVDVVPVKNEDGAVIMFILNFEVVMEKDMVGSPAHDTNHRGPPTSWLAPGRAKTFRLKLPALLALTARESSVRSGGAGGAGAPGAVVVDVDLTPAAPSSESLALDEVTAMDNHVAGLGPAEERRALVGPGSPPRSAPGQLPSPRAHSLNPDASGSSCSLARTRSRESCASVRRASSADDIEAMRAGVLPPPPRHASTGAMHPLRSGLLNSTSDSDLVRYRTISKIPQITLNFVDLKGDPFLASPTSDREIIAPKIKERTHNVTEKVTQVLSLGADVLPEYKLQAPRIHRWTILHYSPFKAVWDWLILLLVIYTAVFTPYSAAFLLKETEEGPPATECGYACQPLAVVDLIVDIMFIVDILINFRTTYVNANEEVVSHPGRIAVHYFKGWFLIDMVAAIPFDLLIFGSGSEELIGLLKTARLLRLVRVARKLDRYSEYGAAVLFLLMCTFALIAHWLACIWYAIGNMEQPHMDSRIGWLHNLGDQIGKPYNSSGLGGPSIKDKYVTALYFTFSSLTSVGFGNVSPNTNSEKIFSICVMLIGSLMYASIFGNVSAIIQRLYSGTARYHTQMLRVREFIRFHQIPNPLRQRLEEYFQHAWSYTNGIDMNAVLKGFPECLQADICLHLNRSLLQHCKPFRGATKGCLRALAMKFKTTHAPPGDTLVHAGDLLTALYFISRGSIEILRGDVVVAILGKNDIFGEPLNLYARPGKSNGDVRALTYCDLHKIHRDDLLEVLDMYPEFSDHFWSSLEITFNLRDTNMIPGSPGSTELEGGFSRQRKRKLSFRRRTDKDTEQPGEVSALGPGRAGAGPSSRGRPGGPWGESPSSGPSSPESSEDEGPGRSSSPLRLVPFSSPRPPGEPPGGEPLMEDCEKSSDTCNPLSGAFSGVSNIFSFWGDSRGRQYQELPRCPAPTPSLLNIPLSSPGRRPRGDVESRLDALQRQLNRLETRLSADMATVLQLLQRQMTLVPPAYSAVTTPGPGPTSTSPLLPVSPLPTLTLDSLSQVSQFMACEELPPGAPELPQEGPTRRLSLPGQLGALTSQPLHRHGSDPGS
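U2OS cells transduced with wild-type KCNH2 virus are loaded with FluxOr dye for 45 min, and thallium flux is measured in kinetic reads before and after stimulation buffer. Rate constants are normalized to DMSO controls.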
MCF10A rereplic = induces DNA re-replication in MCF 10a normal breast cells; MCF 10A DNA re-replication, Hoechst nuclear intensity, 48 h; Potency, µM (top dose mostly 46.1 µM), inactives show top-dose activity, positive = re-replication, usual class: activators; hit rate 2.9% among 350,000; also: potency is read from the fitted curve at half-maximal effect; % of control where 0% means no effect; nearly all actives have a fitted effect of over 50% in size
KB-3-1 cytotox = KB-3-1 parental cell cytotoxicity; KB-3-1 viability, CellTiter-Glo ATP luminescence, 72 h; Potency, µM (doses to about 46.1 µM), usual class: cytotoxic; hit rate 1.4% among 400,000; AID 1347075; also: potency is read from the fitted curve at half-maximal effect; % is scaled to controls: 0 for no effect and ±100 for the full control effect; nearly all actives have a fitted effect of over 60% in size
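KB-3-1 cells, DMEM (no phenol red) + 10% FBS; compound by pin transfer, 72 h, 37 °C. Readout: CellTiter-Glo luminescence after 10 min. Data normalized, curve-fitted.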
KB-V1 cytotox = kills drug-selected multidrug resistant KB-V1 cells | Potency, µM (series often up to 46.1 µM), actives largely listed as cytotoxic | hit rate 3.4% among 400,000 | KB-V1 MDR cells viability, CellTiter-Glo, 72 h | AID 1347076; also: potency is read from the fitted curve at half-maximal effect; % is scaled to controls: 0 for no effect and ±100 for the full control effect; nearly all actives have a fitted effect of over 60% in size
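Potencies derive from concentration-effect curves fitted to normalized luminescence (CellTiter-Glo) of KB-V1 cells treated for 72 h at 37 degrees C in phenol-red-free DMEM containing 10% FBS.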
KCNH2 3.1 inh = inhibitors of human KCNH2 3.1 potassium channel isoform; U2OS KCNH2 3.1, thallium flux FluxOr; active compounds read low; activity change, % (tested at about 1.8 µM); hit rate 0.95% among 340,000; AID 720553;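 active = maximum activity change below -70%; inconclusive = maximum activity change from -70% to -50%; inactive = maximum activity change above -50%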;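 also: thallium influx rate constant from kinetic fluorescence after stimulation buffer; % is scaled to controls: 0 for no effect and ±100 for the full control effect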
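We transduce U2OS cells with the mutant 3.1 virus, culture them overnight, load FluxOr with Red40 quencher for 45 min, then add stimulation buffer and read kinetically for 2 min to derive a normalized rate constant.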
* hit, by the source's call; i = inactive; ? = inconclusive; / = no result given. Unless noted, calls follow the shape of the dose curve; as a rule, active = well fitted curve in the direction sought with a large enough effect; inconclusive = small, poorly fitted or top-dose-only effect, or another doubt; inactive = no such curve, though single readings can be large; an effect the other way counts as inactive or inconclusive.

SMILES | SW480 rereplic | hERG WT inh | MCF10A rereplic | KB-3-1 cytotox | KB-V1 cytotox | KCNH2 3.1 inh
O=C(Cn1nc(-c2ccccc2)ccc1=O)NCCN1CCN(c2cccc(Cl)c2)CC1 | -1.8% | 29.5 | -0.6% | i | 5.8µM* | -40.7
COc1ccc2cc(CCOC3CCCCO3)ncc2c1 (centres undefined) | -2.2% | 1.3 | 24.3% | i | i | 22.3
CCOC(=O)C1(Cc2cccc(OC)c2)CCN(Cc2cccn2-c2nccs2)CC1 | ? | -82.6* | -6.9% | i | i | -100.9*
CCc1ccc(C(=O)c2cn(CC(=O)Nc3ccc4c(c3)OCO4)c3ccc(CC)cc3c2=O)cc1 | / | / | / | i | i | /
O=C(N/N=C/c1ccc(C(F)(F)F)cc1)c1ccc(O)cc1 | 6.1% | -12.3 | 11.0% | i | i | 3.1
COc1ccc(-c2csc(NC(=O)CCn3cnc4ccccc4c3=O)n2)cc1OC | -0.3% | 24.8 | -4.7% | i | 18.4µM* | -5.5
CC(C)(C)OC(=O)N1CC=C2C(C#N)=C(N)C(C#N)(C#N)C(c3cccs3)C2C1 (centres undefined) | 7.1% | 7.9 | ? | i | 9.2µM* | 9.6
COc1cc2c(cc1OC)C(c1ccco1)CC(=O)N2 (centres undefined) | -21.9% | 53.7 | -0.8% | i | i | -2.1
O=C(CN1C(=O)/C(=C/c2cccc(Br)c2)SC1=S)NCCCN1CCOCC1 | 12.4% | -0.6 | -0.1% | / | / | -14.4
CCOC(=O)c1c(C)n(C)c2ccc(OCC(O)CN3CCN(C)CC3)cc12 (centres undefined) | 1.5% | -1.8 | 6.4% | i | i | -0.7
CCN1C(=O)/C(=C\N2CCN(c3ccc(F)cc3)CC2)SC1=S | -3.9% | 19.7 | 1.2% | i | 2.59µM* | -18.4
Cc1[nH]c2ccc(C(=O)N3CCN(c4cccc(Cl)c4)CC3)cc2c1C | ? | -13.2 | ? | ? | ? | 3.7
Cc1ccc(C(=O)NCCN2C3=NC[C@H](C(C)C)N3C[C@H]2Cc2ccc(O)cc2)cc1Br | -4.3% | 9.4 | -28.0% | ? | i | -7.6
CC(C)n1c(=NC(=O)c2ccco2)c(C#N)cc2c(=O)n3ccccc3cc21 | 13µM* | 6.1 | 8.91µM* | ? | i | -10.3
CCOc1c(Cl)cc(CNc2ccc(S(N)(=O)=O)cc2)cc1OC | 7.7% | -3.2 | -2.0% | i | i | 10.6
COc1ccc(Cn2c(SCc3ccc(C)cc3)nc3cc(OC)c(OC)cc3c2=N)cc1Cl | ? | -1.7 | 4.11µM* | ? | ? | 1.4
COc1cc(C(=O)NNC(=O)CCOc2ccccc2)cc(OC)c1OC | 0.5% | 7.4 | -2.1% | i | i | -3.8
CCCOc1ccc2c(CC)cc(=O)oc2c1C | 8.0% | -3.7 | 10.1% | i | 13µM* | 6.0
CC(C)NC(=O)C1(C)Cc2c(-c3ccc(C(N)=O)cc3)ccnc2O1 (centres undefined) | / | / | / | i | i | /
Cc1cccc2sc(NC(=O)c3cccc(S(=O)(=O)N4CCc5ccccc54)c3)nc12 | -5.6% | 5.0 | ? | i | i | -10.9
COc1ccc(S(=O)(=O)Nc2ccccc2C(=O)NC(C)C)cc1OC | -3.0% | 11.6 | -3.8% | i | i | -0.9
CC(=O)c1cccc(NC(=O)C2C3C=CC(C3=C(c3ccccc3)c3ccccc3)C2C(=O)O)c1 (centres undefined) | 5.8% | 0.9 | ? | i | i | -2.6
O=c1oc2ccccc2cc1-c1cn2cc(Cc3ccc(F)cc3)sc2n1 | / | / | / | 0.581µM* | i | /
CN1CCN(c2ccccc2NC(=O)COc2ccc(Br)cc2)CC1 | -10.6% | 66.1 | ? | i | 20.6µM* | -10.7
COc1ccc(C(=O)NC2CCCCCC2)cc1S(=O)(=O)Nc1ccc(Br)cc1 | -3.7% | -7.0 | -0.3% | i | i | -80.4*
SMILES | SW480 rereplic | hERG WT inh | MCF10A rereplic | KB-3-1 cytotox | KB-V1 cytotox | KCNH2 3.1 inh
OCCNCc1cc(Br)ccc1OCc1ccc(Cl)cc1 | 14.1% | 4.1 | 9.9% | i | 9.2µM* | ?
O=C(NC1CCCCC1)C(c1ccnc2ccccc12)n1c(=O)c(-c2cc3ccccc3[nH]2)nc2ccccc21 (centres undefined) | / | / | / | ? | i | /
CCOC(=S)SCc1cn2ccccc2n1 | -4.5% | -7.7 | 2.3% | i | i | 3.5
CCn1ncc(C2=NOC(C(=O)Nc3cccc(C(C)=O)c3)C2)c1C (centres undefined) | -9.9% | -19.6 | -2.8% | ? | 18.4µM* | -2.4
O=S(=O)(NCCc1ccc(Cl)cc1)c1ccc(N2CCCCS2(=O)=O)cc1 | / | / | / | i | i | /
CCCn1c(SCC(=O)Nc2ccccc2Oc2ccccc2)n[nH]c1=O | -8.7% | -20.6 | -6.8% | ? | i | -27.2
O=[N+]([O-])CC(c1ccc(F)cc1)c1c[nH]c2ccccc12 (centres undefined) | ? | 0.3 | 13µM* | ? | i | -12.8
CCN1CC=C2C(C#N)=C(N)C(C#N)(C#N)C(c3cc(Cl)ccc3Cl)C2C1 (centres undefined) | 8.1% | -0.2 | 16.4µM* | i | i | -6.8
C=CCOC(=O)C1=C(C)NC(=O)NC1c1cn(-c2ccccc2)nc1-c1cccs1 (centres undefined) | -5.9% | -7.1 | 9.7% | i | 20.6µM* | 7.0
Cc1cc(C)n2nc(SCc3nnc(SCCCCl)o3)nc2n1 | -1.3% | 4.6 | ? | i | ? | -10.0
CC1(C(=O)NCCC#N)CCN1C(=O)C1(c2ccccc2)CC1 (centres undefined) | / | / | / | i | i | /
Cc1ccc(NC(=O)c2c(C)nc3ccccn23)cc1C | 1.7% | 14.0 | 0.3% | i | i | 5.0
COc1ccc(CN(C(=O)COc2ccccc2)c2ccccc2C(=O)O)cc1 | -46.6% | -16.7 | -0.3% | i | i | -11.1
COc1ccc(NC(=O)CSC2=Nc3ccccc3C3=NC(CCC(=O)NCc4cccs4)C(=O)N23)cc1 (centres undefined) | / | / | / | i | i | /
CN(C)/C=C/C(=O)c1ccc(Cl)cc1 | -0.6% | 20.8 | 18.4µM* | i | i | 11.3
CC1CC(C)CN(C(=O)C(NS(=O)(=O)c2ccc(Br)s2)c2ccccc2)C1 (centres undefined) | -96.9% | 2.8 | 16.4µM* | i | i | 4.6
Cc1ccc2[nH]c(C)cc(=S)c2c1 | 20.6µM* | -6.8 | 23.1µM* | ? | ? | -14.4
COc1ccc(NC(=S)N/C(=N/CS(=O)(=O)c2ccccc2)c2ccccc2)cc1 | ? | 4.4 | 16.4µM* | i | i | -20.1
COCCn1c(SCc2cccc([N+](=O)[O-])c2)nc2ccccc2c1=O | -7.3% | -13.8 | 9.2% | i | 11.6µM* | -11.8
CC1CCC(NC(=O)CCNS(=O)(=O)c2ccc3c(c2)CCC(=O)N3)CC1 (centres undefined) | 23.3% | 0.8 | -5.9% | i | i | 33.7
